How the values were obtained:
[1] = molecular target: Sphingosine kinase 1 (Homo sapiens) (UniProt Q9NYA1); settings: at 1 µM;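 also: mean SPHK1 inhibition value reported from the GSK PKIS kinase panel screen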
[2] = molecular target: T1, Sphingosine kinase 2 (Homo sapiens) (UniProt Q9NRA0); settings: at 0.1 µM
T1 sequence (whole entry): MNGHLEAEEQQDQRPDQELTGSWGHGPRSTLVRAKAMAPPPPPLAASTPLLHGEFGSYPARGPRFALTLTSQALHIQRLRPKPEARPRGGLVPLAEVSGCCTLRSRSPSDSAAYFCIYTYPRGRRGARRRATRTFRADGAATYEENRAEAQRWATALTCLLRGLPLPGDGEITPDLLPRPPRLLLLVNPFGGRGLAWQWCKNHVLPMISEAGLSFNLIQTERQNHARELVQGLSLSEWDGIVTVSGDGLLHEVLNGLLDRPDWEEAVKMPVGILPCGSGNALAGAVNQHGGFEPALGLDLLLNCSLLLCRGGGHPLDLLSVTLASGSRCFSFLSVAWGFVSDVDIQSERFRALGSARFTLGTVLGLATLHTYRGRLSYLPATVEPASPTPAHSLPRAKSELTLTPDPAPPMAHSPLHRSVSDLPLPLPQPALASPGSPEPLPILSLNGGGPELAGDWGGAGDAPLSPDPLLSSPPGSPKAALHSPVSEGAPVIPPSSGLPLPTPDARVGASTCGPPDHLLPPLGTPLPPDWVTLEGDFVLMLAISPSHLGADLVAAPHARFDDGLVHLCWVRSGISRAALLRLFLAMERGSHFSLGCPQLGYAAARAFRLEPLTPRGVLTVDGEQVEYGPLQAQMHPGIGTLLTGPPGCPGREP

[3] = molecular target: T1, Sphingosine kinase 2 (Homo sapiens); settings: at 1 µM
[4] = molecular target: Casein kinase II subunit alpha (Homo sapiens) (UniProt P68400); settings: at 0.1 µM
Sequence of Casein kinase II subunit alpha (Homo sapiens) (P68400 whole entry, looked up): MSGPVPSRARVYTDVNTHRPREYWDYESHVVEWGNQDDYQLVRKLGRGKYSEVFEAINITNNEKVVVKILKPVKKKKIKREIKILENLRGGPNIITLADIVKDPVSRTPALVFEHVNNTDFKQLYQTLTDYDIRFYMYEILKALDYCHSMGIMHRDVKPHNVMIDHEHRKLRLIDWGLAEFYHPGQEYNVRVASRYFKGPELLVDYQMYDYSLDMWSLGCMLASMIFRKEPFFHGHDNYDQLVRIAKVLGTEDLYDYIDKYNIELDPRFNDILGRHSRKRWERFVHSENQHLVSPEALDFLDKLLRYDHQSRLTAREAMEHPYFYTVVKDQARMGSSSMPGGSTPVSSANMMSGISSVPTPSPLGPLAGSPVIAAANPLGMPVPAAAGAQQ

[5] = molecular target: Casein kinase II subunit alpha (Homo sapiens) (UniProt P68400); settings: at 1 µM
[6] = molecular target: T2, Inhibitor of nuclear factor kappa-B kinase subunit alpha (Homo sapiens) (UniProt O15111); settings: at 0.1 µM
T2 sequence (whole entry): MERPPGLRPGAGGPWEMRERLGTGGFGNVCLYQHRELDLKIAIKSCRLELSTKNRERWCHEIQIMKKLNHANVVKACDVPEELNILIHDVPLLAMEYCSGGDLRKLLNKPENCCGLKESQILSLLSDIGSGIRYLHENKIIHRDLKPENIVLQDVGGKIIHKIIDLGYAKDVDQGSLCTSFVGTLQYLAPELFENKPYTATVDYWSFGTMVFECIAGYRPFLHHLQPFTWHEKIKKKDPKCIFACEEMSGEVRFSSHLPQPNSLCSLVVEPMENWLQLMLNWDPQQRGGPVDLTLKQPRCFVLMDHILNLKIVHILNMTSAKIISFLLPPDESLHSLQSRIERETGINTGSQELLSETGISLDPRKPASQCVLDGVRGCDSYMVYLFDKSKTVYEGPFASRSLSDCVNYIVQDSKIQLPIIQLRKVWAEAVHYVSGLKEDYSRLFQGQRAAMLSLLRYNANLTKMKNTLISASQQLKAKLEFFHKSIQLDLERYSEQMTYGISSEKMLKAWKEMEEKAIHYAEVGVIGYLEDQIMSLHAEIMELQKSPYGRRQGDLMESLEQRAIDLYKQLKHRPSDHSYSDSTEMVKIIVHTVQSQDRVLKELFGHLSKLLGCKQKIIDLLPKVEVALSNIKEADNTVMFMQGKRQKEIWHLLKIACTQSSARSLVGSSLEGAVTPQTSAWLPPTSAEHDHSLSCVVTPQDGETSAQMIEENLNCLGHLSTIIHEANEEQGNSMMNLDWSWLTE

[7] = molecular target: T2, Inhibitor of nuclear factor kappa-B kinase subunit alpha (Homo sapiens); settings: at 1 µM
[8] = molecular target: T3, Inhibitor of nuclear factor kappa-B kinase subunit beta (Homo sapiens) (UniProt O14920); settings: at 0.1 µM
T3 sequence (whole entry): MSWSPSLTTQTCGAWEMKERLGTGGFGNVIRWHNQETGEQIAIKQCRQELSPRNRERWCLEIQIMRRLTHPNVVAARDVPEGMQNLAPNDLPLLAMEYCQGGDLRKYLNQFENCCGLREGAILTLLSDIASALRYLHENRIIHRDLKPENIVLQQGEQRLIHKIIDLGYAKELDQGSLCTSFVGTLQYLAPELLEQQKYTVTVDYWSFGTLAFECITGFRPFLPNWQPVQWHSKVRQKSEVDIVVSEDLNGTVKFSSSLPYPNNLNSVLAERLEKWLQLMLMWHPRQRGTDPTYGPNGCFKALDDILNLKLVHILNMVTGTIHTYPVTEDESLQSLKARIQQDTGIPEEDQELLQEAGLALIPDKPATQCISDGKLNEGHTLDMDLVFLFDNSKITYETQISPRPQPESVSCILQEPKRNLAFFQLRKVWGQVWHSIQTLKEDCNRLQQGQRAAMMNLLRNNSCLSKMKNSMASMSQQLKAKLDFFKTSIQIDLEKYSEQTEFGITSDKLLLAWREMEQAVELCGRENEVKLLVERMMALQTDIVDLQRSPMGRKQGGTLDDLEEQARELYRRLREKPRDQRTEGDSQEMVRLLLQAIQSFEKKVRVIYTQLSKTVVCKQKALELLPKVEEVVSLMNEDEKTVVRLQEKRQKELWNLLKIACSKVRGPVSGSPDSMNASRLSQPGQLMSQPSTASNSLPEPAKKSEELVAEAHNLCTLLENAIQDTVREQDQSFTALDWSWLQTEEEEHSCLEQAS

[9] = molecular target: T3, Inhibitor of nuclear factor kappa-B kinase subunit beta (Homo sapiens); settings: at 1 µM
[10] = molecular target: T4, Inhibitor of nuclear factor kappa-B kinase subunit epsilon (Homo sapiens) (UniProt Q14164); settings: at 0.1 µM
T4 sequence (whole entry): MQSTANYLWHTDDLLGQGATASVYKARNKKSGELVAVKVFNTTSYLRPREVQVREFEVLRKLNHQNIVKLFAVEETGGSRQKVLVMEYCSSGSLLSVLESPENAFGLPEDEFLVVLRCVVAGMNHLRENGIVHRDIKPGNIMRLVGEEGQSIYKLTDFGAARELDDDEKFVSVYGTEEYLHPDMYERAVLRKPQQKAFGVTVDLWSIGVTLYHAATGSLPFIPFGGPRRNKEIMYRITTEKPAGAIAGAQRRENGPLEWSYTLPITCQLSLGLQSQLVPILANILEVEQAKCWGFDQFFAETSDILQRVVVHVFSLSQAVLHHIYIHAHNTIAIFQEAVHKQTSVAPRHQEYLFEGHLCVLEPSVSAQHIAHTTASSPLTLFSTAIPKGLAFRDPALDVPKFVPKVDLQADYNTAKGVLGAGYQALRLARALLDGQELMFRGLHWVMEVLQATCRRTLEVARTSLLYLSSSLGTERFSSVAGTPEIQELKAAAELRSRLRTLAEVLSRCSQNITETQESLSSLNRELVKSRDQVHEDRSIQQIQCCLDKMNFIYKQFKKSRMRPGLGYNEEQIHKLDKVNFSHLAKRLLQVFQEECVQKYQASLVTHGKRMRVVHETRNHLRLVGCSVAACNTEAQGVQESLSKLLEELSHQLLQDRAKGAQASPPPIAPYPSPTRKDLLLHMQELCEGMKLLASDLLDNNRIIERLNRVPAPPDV

[11] = molecular target: T4, Inhibitor of nuclear factor kappa-B kinase subunit epsilon (Homo sapiens); settings: at 1 µM
[12] = molecular target: T5, Serine/threonine-protein kinase Nek1 (Homo sapiens) (UniProt Q96PY6); settings: at 0.1 µM
T5 sequence (whole entry): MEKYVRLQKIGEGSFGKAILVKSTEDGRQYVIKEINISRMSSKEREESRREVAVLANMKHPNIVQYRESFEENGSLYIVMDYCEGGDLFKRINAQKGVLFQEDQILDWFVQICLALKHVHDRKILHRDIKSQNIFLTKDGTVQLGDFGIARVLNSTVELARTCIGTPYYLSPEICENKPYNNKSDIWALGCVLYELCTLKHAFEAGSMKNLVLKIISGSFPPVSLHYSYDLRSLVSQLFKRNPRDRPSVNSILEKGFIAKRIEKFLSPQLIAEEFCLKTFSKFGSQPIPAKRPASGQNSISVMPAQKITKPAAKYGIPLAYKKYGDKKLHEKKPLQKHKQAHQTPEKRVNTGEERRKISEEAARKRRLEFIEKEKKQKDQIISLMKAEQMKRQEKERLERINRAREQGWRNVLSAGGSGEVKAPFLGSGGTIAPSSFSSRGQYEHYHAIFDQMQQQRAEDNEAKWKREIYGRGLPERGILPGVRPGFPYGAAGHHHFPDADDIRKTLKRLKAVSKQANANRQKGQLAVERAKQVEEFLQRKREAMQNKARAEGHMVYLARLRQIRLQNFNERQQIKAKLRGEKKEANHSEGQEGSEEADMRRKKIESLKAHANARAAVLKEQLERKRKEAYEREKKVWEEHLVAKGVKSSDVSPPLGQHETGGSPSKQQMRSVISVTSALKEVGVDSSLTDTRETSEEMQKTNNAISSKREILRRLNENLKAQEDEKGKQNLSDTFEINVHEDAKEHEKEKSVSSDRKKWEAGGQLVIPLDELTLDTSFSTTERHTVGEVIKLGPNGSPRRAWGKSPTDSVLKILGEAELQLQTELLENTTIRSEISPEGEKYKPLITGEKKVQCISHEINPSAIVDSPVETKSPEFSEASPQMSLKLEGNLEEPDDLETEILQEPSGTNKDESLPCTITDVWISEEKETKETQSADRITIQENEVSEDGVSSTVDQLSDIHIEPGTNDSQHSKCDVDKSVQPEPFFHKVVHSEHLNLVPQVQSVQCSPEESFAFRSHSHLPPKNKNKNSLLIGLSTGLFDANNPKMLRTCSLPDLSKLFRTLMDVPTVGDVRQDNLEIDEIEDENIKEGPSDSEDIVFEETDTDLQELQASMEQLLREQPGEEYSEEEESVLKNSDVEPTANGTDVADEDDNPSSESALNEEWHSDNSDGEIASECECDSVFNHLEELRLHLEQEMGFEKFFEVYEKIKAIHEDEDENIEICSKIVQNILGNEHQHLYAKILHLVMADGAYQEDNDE

[13] = molecular target: T5, Serine/threonine-protein kinase Nek1 (Homo sapiens); settings: at 1 µM
[14] = molecular target: T6, Serine/threonine-protein kinase Nek2 (Homo sapiens) (UniProt P51955); settings: at 0.1 µM
T6 sequence (whole entry): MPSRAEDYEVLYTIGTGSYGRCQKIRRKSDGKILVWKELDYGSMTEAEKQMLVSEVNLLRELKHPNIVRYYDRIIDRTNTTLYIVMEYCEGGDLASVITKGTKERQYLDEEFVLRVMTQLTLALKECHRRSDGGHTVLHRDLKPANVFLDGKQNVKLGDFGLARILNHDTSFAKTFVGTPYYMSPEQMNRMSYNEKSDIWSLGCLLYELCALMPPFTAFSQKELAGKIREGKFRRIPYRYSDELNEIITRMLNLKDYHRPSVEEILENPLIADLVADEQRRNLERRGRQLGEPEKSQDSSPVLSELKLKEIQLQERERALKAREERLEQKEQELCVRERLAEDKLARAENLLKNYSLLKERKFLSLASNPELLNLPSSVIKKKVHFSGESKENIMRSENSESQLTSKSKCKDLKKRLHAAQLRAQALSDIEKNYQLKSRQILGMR

[15] = molecular target: T6, Serine/threonine-protein kinase Nek2 (Homo sapiens); settings: at 1 µM
[16] = molecular target: Serine/threonine-protein kinase Nek6 (Homo sapiens) (UniProt Q9HC98); settings: at 0.1 µM
Sequence of Serine/threonine-protein kinase Nek6 (Homo sapiens) (Q9HC98 whole entry): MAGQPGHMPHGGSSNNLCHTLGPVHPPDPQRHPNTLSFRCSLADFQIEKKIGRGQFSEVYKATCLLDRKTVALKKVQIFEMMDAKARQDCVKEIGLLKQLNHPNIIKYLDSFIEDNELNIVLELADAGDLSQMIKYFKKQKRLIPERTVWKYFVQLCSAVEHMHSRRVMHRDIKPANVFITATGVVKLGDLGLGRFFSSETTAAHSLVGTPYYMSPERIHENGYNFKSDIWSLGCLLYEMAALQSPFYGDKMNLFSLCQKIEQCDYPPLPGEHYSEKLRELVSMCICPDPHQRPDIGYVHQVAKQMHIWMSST

[17] = molecular target: Serine/threonine-protein kinase Nek6 (Homo sapiens) (UniProt Q9HC98); settings: at 1 µM
[18] = molecular target: Serine/threonine-protein kinase Nek7 (Homo sapiens) (UniProt Q8TDX7); settings: at 0.1 µM
Sequence of Serine/threonine-protein kinase Nek7 (Homo sapiens) (Q8TDX7 whole entry, looked up): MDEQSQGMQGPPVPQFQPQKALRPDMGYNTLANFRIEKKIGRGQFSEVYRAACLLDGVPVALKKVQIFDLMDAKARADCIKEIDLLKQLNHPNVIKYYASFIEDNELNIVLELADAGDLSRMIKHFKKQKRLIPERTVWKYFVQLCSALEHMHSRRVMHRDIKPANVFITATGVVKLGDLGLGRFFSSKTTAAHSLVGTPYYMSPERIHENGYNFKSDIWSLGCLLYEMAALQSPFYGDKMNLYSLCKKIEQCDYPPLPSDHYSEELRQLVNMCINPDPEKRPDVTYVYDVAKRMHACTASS

[19] = molecular target: Serine/threonine-protein kinase Nek7 (Homo sapiens) (UniProt Q8TDX7); settings: at 1 µM
[20] = molecular target: T7, Serine/threonine-protein kinase Nek9 (Homo sapiens) (UniProt Q8TD19); settings: at 0.1 µM;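 also: reported value is the mean percent inhibition of NEK9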
T7 sequence (whole entry): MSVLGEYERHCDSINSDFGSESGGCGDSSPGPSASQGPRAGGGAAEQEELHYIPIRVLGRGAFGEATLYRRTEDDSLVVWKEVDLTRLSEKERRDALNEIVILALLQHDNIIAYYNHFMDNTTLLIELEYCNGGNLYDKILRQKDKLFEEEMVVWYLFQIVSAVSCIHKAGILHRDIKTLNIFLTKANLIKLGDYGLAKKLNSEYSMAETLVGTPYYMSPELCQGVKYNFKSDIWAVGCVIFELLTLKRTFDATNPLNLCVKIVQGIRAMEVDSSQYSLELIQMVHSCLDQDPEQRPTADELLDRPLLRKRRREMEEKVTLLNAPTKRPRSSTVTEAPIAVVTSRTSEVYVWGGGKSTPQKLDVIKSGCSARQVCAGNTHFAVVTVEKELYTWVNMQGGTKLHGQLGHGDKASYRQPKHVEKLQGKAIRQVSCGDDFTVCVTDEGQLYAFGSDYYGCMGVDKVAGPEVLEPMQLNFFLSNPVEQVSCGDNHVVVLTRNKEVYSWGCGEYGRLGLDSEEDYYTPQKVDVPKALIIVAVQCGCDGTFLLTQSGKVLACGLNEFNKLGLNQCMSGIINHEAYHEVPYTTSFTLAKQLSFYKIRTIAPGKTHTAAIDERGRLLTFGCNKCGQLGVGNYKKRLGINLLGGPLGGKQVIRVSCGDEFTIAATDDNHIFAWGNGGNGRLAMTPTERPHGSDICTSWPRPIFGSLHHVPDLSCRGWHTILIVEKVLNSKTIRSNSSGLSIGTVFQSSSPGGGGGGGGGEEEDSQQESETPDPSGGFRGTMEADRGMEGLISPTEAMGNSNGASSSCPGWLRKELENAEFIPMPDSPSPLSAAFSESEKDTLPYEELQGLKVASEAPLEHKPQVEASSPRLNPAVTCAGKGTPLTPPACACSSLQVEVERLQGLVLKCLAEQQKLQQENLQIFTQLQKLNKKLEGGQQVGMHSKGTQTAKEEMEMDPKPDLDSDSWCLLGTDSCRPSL

Sequence of Sphingosine kinase 1 (Homo sapiens) (Q9NYA1 whole entry): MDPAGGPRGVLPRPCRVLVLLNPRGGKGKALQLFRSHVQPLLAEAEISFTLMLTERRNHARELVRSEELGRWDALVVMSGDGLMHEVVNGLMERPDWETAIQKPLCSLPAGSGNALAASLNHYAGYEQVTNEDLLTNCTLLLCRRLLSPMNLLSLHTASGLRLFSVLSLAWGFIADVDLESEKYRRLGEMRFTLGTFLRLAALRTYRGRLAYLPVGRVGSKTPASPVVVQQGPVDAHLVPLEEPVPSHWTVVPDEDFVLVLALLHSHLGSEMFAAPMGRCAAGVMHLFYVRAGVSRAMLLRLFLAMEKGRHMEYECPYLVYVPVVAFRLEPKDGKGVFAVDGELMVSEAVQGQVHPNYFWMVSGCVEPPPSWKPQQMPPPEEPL

## CN(C)C(=O)O[C@H]1CN[C@H](C#Cc2cc3ncnc(Nc4ccc(OCc5cccc(F)c5)c(Cl)c4)c3s2)C1
[1]
  inhibition: -2.15%
[2]
  inhibition: -0.26%
[3]
  inhibition: 0.69%
[4]
  inhibition: 0.63%
[5]
  inhibition: 0.63%
[6]
  inhibition: 1.66%
[7]
  inhibition: 2.62%
[8]
  inhibition: 3.17%
[9]
  inhibition: -7.42%
[10]
  inhibition: 1.55%
[11]
  inhibition: 4.15%
[12]
  inhibition: 1.2%
[13]
  inhibition: 3.73%
[14]
  inhibition: 4.44%
[15]
  inhibition: 5.04%
[16]
  inhibition: 1.81%
[17]
  inhibition: -0.96%
[18]
  inhibition: 3.6%
[19]
  inhibition: 2.54%
[20]
  inhibition: 7.4%

Source: ChEMBL document CHEMBL1961873, “Compounds: GSK PKIS; Assays: Nanosyn kinase panel” (2012)
